Where “and” joins values, the source holds several entries; their conditions need not be identical. Equal values may be shown once. Inconclusive results are not listed. Calls of active or inactive are those of the source. How the source made its calls, unless noted: active means hit-call score of the fitted dose curve at least 0.9, where 1 is the maximum; inconclusive means response in the unintended direction; inactive means score below 0.9.
How the values were obtained:
[1] = biological target: human Dopamine Transporter (DAT), SLC6A3 (gene 6531) (UniProt Q01959); assay: NVS_TR_hDAT: NovaScreen (NVS) Transporter Assay for human Dopamine Transporter (DAT) (AID 2283374);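 further: activity means loss of bound radioligand signal relative to DMSO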
Outline: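 Cell-free radioligand displacement binding at human DAT, 1 h after dosing, with filtration and scintillation counting. Primary screen in duplicate at 25 uM, actives then in concentration series. Loss of bound signal versus DMSO scored.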

[2] = biological target: human Norepinephrine Transporter (NET), SLC6A2 (gene 6530) (UniProt P23975); assay: NVS_TR_hNET: NovaScreen (NVS) Transporter Assay for human Norepinephrine Transporter (NET) (AID 2283377);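 on AC50: displacement of radioligand from human NET seen as loss of scintillation signal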
Outline: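 Cell-free radioligand binding using CHO-derived membrane protein expressing human NET, read by filter scintillation counting 1 h after dosing; loss of signal vs DMSO. Initial duplicate screen at 25 uM, actives retested in concentration series.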

[3] = CCTE_Shafer_MEA_acute_spike_number: CCTE's Neural Acute Assay for Total Number of Spikes, Shafer Lab (AID 2284008; active means hit-call score of the fitted dose curve at least 0.9, where 1 is the maximum; inactive means score below 0.9;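 on AC50: curve fitted for decrease in spike count so AC50 reflects inhibitors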)
Outline: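 Using an adaptive detector set to 8x rms noise, spikes were counted in 40-min windows before and after compound addition (0.03-40 uM) to rat cortical networks at 37 C; the well-level change from baseline was analysed relative to DMSO.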

[4] = CCTE_Shafer_MEA_acute_firing_rate_mean: CCTE's Neural Acute Assay for Mean Firing Rate, Shafer Lab (AID 2284009; active means hit-call score of the fitted dose curve at least 0.9, where 1 is the maximum; inactive means score below 0.9;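 further: analyzed for loss of signal so actives lower firing rate relative to DMSO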)
Outline: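 Rat primary cortical neurons on 48-well MEA plates, dosed at 0.03-40 uM on DIV 13 or 15; 40 min spontaneous activity recorded at 37 C before and after compound. Spike rate per electrode averaged per well, expressed as percent change from baseline.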

[5] = CCTE_Shafer_MEA_acute_burst_number: CCTE's Neural Acute Assay for Single-Electrode Bursts, Shafer Lab (AID 2284013; active means hit-call score of the fitted dose curve at least 0.9, where 1 is the maximum; inactive means score below 0.9)
Outline: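 Primary rat cortical neurons on 16-electrode MEA wells, treated on DIV 13 or 15 with compound at 0.03-40 uM. Single-electrode burst count from 40-min recordings at 37 C before and after exposure; percent change from baseline per well, DMSO negative control.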

[6] = CCTE_Shafer_MEA_acute_burst_duration_mean: CCTE's Neural Acute Assay for Mean Burst Duration, Shafer Lab (AID 2284014; active means hit-call score of the fitted dose curve at least 0.9, where 1 is the maximum; inactive means score below 0.9;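 further: hits are decreases in mean burst duration relative to DMSO controls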)
Outline: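 Rat primary cortical neurons on 48-well MEA, treated at DIV 13 or 15 with 0.03-40 uM in at least 3 wells. Value is percent change in mean burst duration, comparing 40 min recordings at 37 C before and during exposure.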

[7] = CCTE_Shafer_MEA_acute_per_burst_spike_number_mean: CCTE's Neural Acute Assay for Average Number of Spikes Per Burst, Shafer Lab (AID 2284015; active means hit-call score of the fitted dose curve at least 0.9, where 1 is the maximum; inactive means score below 0.9;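 further: hits are decreases in mean spikes per burst versus baseline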)
Outline: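 Rat primary cortical neurons on 48-well MEAs (DIV 13 or 15) were treated with 0.03-40 uM compound at 37 C. Mean spikes per burst over 40 min were recorded before and after exposure and expressed as percent change from baseline, relative to DMSO.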

[8] = CCTE_Shafer_MEA_acute_interburst_interval_mean: CCTE's Neural Acute Assay for Mean Interburst Interval, Shafer Lab (AID 2284016; active means hit-call score of the fitted dose curve at least 0.9, where 1 is the maximum; inactive means score below 0.9;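 further: percent change of mean interburst interval versus each well's own pre-dose baseline; curves fitted for decrease in interburst interval relative to DMSO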)
Outline: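 Rat primary cortical neurons on 48-well MEAs at DIV 13 or 15 were exposed acutely to 0.03-40 uM. Spikes detected at 8x rms noise, 37 C. Mean interburst interval from 40 min recordings expressed as percent change from 40 min pre-treatment baseline.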

[9] = CCTE_Shafer_MEA_acute_burst_percentage_mean: CCTE's Neural Acute Assay for Percentage of Spikes in a Burst, Shafer Lab (AID 2284017; active means hit-call score of the fitted dose curve at least 0.9, where 1 is the maximum; inactive means score below 0.9;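 further: curve fitted for loss of signal so potency reflects decreased burst percentage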)
Outline: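 Primary rat cortical neurons on 48-well MEA plates, treated on DIV 13 or 15 at 0.03-40 uM. Spikes detected at 8x rms noise at 37C; percent change from 40-min baseline to 40-min post-dose recording, fitted versus DMSO.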

[10] = CCTE_Shafer_MEA_acute_burst_percentage_std: CCTE's Neural Acute Assay for Standard Deviation of Burst Percentage, Shafer Lab (AID 2284018; active means hit-call score of the fitted dose curve at least 0.9, where 1 is the maximum; inactive means score below 0.9;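 further: fitted in the negative direction so actives lower burst percentage SD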)
Outline: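 Rat primary cortical neurons on 48-well MEAs, DIV 13 or 15, 37 C. 40-min baseline then 40-min recording with compound (0.03-40 uM); well-level SD of per-electrode burst spike percentage, expressed as percent change from baseline.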

[11] = CCTE_Shafer_MEA_acute_per_network_burst_spike_number_mean: CCTE's Neural Acute Assay for Average Number of Spikes in a Network Burst, Shafer Lab (AID 2284019; active means hit-call score of the fitted dose curve at least 0.9, where 1 is the maximum; inactive means score below 0.9;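 on AC50: curve fitted for loss of signal so actives reduce spikes per network burst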)
Outline: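 Rat primary cortical neurons on 48-well MEA at DIV 13 or 15, 37 C; compounds 0.03-40 uM, at least three wells each. 40-min baseline then 40-min exposure recording; percent change in mean spikes per network burst.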

[12] = biological target: human Phosphodiesterase 10 (PDE10), PDE10A (gene 10846) (UniProt Q9Y233); assay: NVS_ENZ_hPDE10: NovaScreen (NVS) Enzymatic Assay for human Phosphodiesterase 10 (PDE10) (AID 2283195)
Outline: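 Recombinant human PDE10 with fluorescent substrate, 1 h, product separated by electrophoretic mobility shift. Loss of enzyme activity fitted against DMSO; initial screen 25 uM in duplicate, actives run to 50 uM maximum.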

[13] = biological target: human Phosphoinositide 3-kinase alpha (PI3Ka), PIK3CA (gene 5290) (UniProt P42336); assay: NVS_ENZ_hPI3Ka: NovaScreen (NVS) Enzymatic Assay for human Phosphoinositide 3-kinase alpha (PI3Ka) (AID 2283196)
Outline: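 Recombinant human PI3Kα with fluorescent substrate, 1 h, product separated by electrophoretic mobility shift; 25 uM duplicate screen, hits (e.g., 30% inhibition) retested singly up to 50 uM; loss of signal vs DMSO.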

[14] = biological target: human AMP-activated Protein Kinase, alpha 1 (AMPKa1), PRKAA1 (gene 5562) (UniProt Q13131); assay: NVS_ENZ_hAMPKa1: NovaScreen (NVS) Enzymatic Assay for human AMP-activated Protein Kinase, alpha 1 (AMPKa1) (AID 2283130)
Outline: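 Recombinant human AMPKα1 activity was measured cell-free by fluorescent substrate conversion with electrophoretic mobility-shift separation, 1 h after dosing. Duplicate single-point screening was at 25 uM; actives (≥30% inhibition) were retested in concentration-response up to 50 uM.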

[15] = biological target: human Matrix Metalloproteinase-1 (MMP1), MMP1 (gene 4312) (UniProt P03956); assay: NVS_ENZ_hMMP1: NovaScreen (NVS) Enzymatic Assay for human Matrix Metalloproteinase-1 (MMP1) (AID 2283181)
Outline: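 Human MMP1 enzyme activity measured by fluorescence 1 h after dosing, cell-free, with a specific substrate. Screened in duplicate at 25 uM; hits (e.g. 30% inhibition) run in concentration-response up to 50 uM; loss of signal versus DMSO.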

[16] = biological target: rat Monoamine Oxidase, MAO-B, Peripheral (MAOBP), Maob (gene 25750) (UniProt P19643); assay: NVS_ENZ_rMAOBP: NovaScreen (NVS) Enzymatic Assay for rat Monoamine Oxidase, MAO-B, Peripheral (MAOBP) (AID 2283242)
[17] = biological target: Bile acid receptor (Homo sapiens) (UniProt Q96RI1); assay: NVS_NR_hFXR_Agonist: NovaScreen (NVS) Nuclear Receptor Binding Assay for human Farnesoid X Receptor Agonism (FXR) (AID 2283347)
Outline: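 Cell-free TR-FRET binding assay with extracted human FXR protein, agonist format, read 1 h after dosing. Primary screen at 25 uM single concentration in duplicate, actives retested in concentration series; gain of signal versus DMSO.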

[18] = biological target: Norway rat Vesicular Monoamine Transporter (VMAT2), neurotransmitter transporter, Slc18a2 (gene 25549) (UniProt Q01827); assay: NVS_TR_rVMAT2: NovaScreen (NVS) Transporter Assay for Norway rat Vesicular Monoamine Transporter (VMAT2), neurotransmitter transporter (AID 2283376);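 further: actives lower the bound radioligand signal below the DMSO level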
Outline: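 Radioligand displacement binding on rat forebrain tissue preparation, filter-based scintillation read-out 1 hour after dosing. Primary screen in duplicate at 25 uM, then concentration series for actives; loss of signal versus DMSO.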

[19] = CCTE_Harrill_HTTr_Apoptosis_PRF_DMEM_12hr: (Pilot) CCTE's 12-hour Apoptosis Assessment for the High-Throughput Transcriptomics (HTTr) Platform, in MCF-7 cells cultured in phenol red-free DMEM + 10% charcoal-stripped fetal bovine serum, Harrill Lab (AID 2283985; active means hit-call score of the fitted dose curve at least 0.9, where 1 is the maximum; inactive means score below 0.9)
Outline: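 MCF-7 cells in phenol red-free DMEM with 10% charcoal-stripped FBS, eight-point dilution series, 12 h exposure. Caspase-3/7 activation imaged by high content imaging with CellEvent Green reagent; bidirectional fit vs DMSO.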

[20] = biological target: rat CYP2C12, Cyp2c12 (gene 25011) (UniProt P11510); assay: NVS_ADME_rCYP2C12: NovaScreen (NVS) CYP450-related Enzyme Activity (ADME) Assay for rat CYP2C12 (AID 2283119)
Outline: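 Cell-free recombinant rat CYP2C12 activity read by fluorescence 0.5 h after dosing; loss of signal versus acetonitrile control. Primary screen in duplicate at 10 uM; actives then run in concentration-response format.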

Chain of rat CYP2C12, Cyp2c12 (gene 25011) (P11510 whole entry, looked up): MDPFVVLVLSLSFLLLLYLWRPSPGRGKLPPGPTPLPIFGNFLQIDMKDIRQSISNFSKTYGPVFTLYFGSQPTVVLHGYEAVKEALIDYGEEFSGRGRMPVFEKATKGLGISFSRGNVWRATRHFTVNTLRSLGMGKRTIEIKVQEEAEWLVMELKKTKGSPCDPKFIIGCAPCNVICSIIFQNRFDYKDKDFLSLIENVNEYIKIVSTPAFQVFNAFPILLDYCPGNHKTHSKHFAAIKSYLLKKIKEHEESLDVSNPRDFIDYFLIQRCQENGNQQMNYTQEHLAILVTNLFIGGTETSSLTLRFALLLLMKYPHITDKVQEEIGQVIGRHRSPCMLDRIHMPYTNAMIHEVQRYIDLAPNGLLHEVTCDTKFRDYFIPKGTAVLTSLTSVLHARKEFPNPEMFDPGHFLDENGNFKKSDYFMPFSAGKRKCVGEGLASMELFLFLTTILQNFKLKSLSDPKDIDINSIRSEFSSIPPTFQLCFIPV
Chain of human Phosphodiesterase 10 (PDE10), PDE10A (gene 10846) (Q9Y233 whole entry, looked up): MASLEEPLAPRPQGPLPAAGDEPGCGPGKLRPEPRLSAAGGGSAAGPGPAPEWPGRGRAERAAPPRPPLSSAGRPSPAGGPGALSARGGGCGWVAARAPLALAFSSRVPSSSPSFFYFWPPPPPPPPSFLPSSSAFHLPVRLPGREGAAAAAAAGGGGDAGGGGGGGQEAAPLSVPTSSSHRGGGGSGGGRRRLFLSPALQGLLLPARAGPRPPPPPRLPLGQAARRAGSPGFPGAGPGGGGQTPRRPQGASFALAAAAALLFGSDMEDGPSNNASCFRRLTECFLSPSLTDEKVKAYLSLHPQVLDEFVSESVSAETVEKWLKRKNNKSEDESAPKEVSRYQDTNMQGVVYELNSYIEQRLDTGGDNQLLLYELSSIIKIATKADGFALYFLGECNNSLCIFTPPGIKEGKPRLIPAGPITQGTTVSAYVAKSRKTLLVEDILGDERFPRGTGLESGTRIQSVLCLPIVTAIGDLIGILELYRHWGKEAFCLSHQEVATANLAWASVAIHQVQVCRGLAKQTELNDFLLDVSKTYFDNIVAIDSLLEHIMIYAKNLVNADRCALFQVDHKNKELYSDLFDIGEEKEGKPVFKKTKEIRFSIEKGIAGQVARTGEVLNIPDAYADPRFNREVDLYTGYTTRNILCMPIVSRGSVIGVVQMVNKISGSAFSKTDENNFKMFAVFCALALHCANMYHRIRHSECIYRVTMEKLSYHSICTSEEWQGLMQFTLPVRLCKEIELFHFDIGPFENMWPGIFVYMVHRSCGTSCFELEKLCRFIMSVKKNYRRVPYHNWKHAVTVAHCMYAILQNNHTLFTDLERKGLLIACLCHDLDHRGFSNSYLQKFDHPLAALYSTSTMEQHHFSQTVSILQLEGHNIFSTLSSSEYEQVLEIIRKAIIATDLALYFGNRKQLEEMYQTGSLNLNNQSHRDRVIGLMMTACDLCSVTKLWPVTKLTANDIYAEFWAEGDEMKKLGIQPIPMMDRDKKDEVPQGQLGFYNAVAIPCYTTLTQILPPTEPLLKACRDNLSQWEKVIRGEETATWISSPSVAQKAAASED
Chain of human Phosphoinositide 3-kinase alpha (PI3Ka), PIK3CA (gene 5290) (P42336 whole entry, looked up): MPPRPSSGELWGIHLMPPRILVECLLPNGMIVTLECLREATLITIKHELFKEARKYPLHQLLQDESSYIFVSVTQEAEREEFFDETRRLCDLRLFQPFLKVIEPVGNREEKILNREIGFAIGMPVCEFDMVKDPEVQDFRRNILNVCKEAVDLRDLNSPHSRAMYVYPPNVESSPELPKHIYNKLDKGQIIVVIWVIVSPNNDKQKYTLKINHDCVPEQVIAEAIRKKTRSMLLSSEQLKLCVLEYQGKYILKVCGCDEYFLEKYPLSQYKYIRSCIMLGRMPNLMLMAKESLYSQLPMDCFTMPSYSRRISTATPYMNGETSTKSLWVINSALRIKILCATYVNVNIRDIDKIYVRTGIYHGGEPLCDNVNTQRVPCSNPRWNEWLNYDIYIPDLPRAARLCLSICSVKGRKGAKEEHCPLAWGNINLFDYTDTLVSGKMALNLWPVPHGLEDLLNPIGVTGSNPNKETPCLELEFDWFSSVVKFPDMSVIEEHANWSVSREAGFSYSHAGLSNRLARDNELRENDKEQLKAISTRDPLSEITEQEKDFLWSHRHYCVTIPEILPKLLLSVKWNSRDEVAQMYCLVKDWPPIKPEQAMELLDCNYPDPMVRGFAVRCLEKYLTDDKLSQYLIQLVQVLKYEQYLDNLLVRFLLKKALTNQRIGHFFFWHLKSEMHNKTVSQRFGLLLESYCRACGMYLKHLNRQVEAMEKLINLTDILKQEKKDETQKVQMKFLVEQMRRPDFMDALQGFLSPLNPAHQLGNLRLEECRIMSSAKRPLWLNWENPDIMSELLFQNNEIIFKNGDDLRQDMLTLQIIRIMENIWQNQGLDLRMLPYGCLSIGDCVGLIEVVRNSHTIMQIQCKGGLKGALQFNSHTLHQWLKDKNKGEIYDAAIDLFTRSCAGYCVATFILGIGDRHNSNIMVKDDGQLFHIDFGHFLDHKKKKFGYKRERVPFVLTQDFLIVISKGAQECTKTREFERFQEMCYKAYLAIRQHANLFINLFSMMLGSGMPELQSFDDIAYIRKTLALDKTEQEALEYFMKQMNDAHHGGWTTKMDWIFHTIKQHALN
Chain of human AMP-activated Protein Kinase, alpha 1 (AMPKa1), PRKAA1 (gene 5562) (Q13131 whole entry, looked up): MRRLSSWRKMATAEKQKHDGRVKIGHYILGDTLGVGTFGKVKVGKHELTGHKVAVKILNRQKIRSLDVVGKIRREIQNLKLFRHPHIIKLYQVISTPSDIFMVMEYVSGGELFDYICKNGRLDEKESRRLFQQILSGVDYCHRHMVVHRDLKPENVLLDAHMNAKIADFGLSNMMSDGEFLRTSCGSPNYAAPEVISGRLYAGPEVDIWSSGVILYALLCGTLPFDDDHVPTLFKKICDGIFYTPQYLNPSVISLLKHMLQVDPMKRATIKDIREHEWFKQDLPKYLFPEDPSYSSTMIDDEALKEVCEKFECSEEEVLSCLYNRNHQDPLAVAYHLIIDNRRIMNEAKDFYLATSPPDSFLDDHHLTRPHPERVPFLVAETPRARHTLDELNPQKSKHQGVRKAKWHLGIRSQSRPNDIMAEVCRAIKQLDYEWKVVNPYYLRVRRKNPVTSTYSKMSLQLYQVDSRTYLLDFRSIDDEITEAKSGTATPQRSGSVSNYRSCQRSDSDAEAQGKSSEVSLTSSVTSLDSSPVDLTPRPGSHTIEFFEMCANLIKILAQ
Chain of human Matrix Metalloproteinase-1 (MMP1), MMP1 (gene 4312) (P03956 whole entry, looked up): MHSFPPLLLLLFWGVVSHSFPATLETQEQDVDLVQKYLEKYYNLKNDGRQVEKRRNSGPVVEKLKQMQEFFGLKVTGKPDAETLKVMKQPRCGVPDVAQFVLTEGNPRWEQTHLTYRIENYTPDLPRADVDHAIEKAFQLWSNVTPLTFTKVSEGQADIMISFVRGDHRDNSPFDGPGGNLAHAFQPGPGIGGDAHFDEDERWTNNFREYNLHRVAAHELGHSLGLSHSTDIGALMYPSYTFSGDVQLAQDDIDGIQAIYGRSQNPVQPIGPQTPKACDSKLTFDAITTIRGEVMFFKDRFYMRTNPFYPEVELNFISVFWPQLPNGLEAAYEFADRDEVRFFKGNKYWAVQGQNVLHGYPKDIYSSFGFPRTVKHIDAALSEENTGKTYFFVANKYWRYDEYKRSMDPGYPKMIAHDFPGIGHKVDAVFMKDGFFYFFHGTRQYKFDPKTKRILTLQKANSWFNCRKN
Chain of rat Monoamine Oxidase, MAO-B, Peripheral (MAOBP), Maob (gene 25750) (P19643 whole entry, looked up): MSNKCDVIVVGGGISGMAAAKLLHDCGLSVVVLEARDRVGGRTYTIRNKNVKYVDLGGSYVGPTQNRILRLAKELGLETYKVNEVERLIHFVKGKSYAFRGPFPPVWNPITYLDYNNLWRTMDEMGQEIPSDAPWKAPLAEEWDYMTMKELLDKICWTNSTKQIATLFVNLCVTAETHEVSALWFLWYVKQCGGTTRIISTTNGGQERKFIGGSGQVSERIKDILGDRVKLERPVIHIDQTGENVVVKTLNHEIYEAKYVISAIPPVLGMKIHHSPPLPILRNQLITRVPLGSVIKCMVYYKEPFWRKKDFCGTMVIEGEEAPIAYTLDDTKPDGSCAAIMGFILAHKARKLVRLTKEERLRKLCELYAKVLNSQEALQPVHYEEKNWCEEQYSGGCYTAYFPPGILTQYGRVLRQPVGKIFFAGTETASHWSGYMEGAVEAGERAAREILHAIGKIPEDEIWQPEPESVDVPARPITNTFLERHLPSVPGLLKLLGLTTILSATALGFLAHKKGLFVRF
Chain of Norway rat Vesicular Monoamine Transporter (VMAT2), neurotransmitter transporter, Slc18a2 (gene 25549) (Q01827 whole entry, looked up): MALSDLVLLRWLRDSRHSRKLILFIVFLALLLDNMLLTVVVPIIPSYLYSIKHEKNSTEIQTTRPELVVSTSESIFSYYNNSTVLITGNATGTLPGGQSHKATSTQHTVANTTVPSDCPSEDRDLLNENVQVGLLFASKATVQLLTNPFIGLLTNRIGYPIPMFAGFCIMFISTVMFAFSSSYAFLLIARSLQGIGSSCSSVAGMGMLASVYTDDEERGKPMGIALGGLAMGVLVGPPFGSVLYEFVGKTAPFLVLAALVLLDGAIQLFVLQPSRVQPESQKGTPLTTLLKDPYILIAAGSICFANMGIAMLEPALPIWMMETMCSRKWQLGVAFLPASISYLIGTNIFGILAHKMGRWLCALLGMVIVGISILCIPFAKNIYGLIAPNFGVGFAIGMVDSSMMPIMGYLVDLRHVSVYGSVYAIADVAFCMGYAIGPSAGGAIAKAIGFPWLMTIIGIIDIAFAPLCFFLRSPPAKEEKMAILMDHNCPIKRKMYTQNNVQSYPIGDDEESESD

CC1(C)[C@H](C(=O)O[C@H](C#N)c2cccc(Oc3ccccc3)c2)[C@@H]1C=C(Br)Br
AC50 [1]: 7.41 µM (active)
AC50 [2]: 32.8 µM (active)
AC50 [3]: 1.62 µM (active)
AC50 [4]: 1.62 µM (active)
AC50 [5]: 2.53 µM (active)
AC50 [6]: 0.418 µM (active)
AC50 [7]: 0.387 µM (active)
AC50 [8]: 2.09 µM (active)
AC50 [9]: 1.1 µM (active)
AC50 [10]: 2.72 µM (active)
AC50 [11]: 1.5 µM (active)

O=C1C=CC(=O)C=C1
AC50 [1]: 13.9 µM (active)

COC(C)(C)CCC[C@H](C)C/C=C/C(C)=C/C(=O)OC(C)C
outcome [12]: inactive
outcome [13]: inactive

O=[N+]([O-])c1ccc(Cl)cc1
outcome [14]: inactive
outcome [12]: inactive
outcome [2]: inactive

Cc1ccccc1CCl
outcome [13]: inactive

O=c1c2ccccc2c(=O)c2c1cc(Cl)c1[nH]c3c([nH]c12)c(Cl)cc1c(=O)c2ccccc2c(=O)c13
outcome [12]: inactive
AC50 [13]: 4.37 µM (active)
outcome [3]: inactive
outcome [4]: inactive
outcome [5]: inactive
outcome [6]: inactive
outcome [7]: inactive
outcome [8]: inactive
AC50 [9]: 21 µM (active)
outcome [10]: inactive
outcome [11]: inactive

NC(=O)c1nc(-c2cccc(-c3cc(F)ccc3OCC(F)(F)C(F)(F)F)c2)n[nH]1
AC50 [15]: 1.27 µM (active)
outcome [16]: inactive

CCN(CC)CCOc1ccc(C(=C(Cl)c2ccccc2)c2ccccc2)cc1
AC50 [14]: 26.5 µM (active)
outcome [15]: inactive
AC50 [16]: 3.9 µM (active)
outcome [17]: inactive
AC50 [18]: 5.01 µM (active)
AC50 [19]: 81.6 µM (active)

N#CSCSc1nc2ccccc2s1
AC50 [20]: 5.12 µM (active)

CCCCOCCOCCOCc1cc2c(cc1CCC)OCO2
outcome [20]: inactive

O=c1c(-c2ccc(O)cc2)coc2cc(O)cc(O)c12
outcome [18]: inactive

Cc1nc(-c2ccc3c(c2)CCN(CCC2CCC(NC(=O)/C=C/c4ccc(F)cc4)CC2)CC3)no1 (centres undefined)
outcome [14]: inactive

CC1(C)C(=O)N(Br)C(=O)N1Br
outcome [17]: inactive

CC(C)(c1ccc(O)cc1)c1ccc(O)cc1
AC50 [20]: 7.75 µM (active) and 4.05 µM (active) and 10 µM (active)
AC50 [18]: 12.5 µM (active) [middle of 4 runs]
outcome [19]: inactive

Cc1nn(C)c(Oc2ccccc2)c1C=NOCc1ccc(C(=O)OC(C)(C)C)cc1
outcome [17]: inactive
outcome [19]: inactive

CCCCCCCCCCCCCCCCOS(=O)(=O)O
AC50 [15]: 4.54 µM (active)

Oc1ccc2ccccc2c1
AC50 [16]: 13.3 µM (active)

Source: PubChem BioAssay (EPA / NIEHS)
